# Article PMC7862700, “An all-to-all approach to the identification of sequence-specific readers for epigenetic DNA modifications on cytosine”
# Columns and labels:
# Experiment in all cases: DAPPL (digital affinity profiling via proximity ligation, sequencing); 10 mM Tris-HCl pH 7.5, 50 mM NaCl, 1 mM DTT, 4% glycerol, room temperature, 30 min; GST-TFs on glutathione beads, 16-mer random dsDNA library, 0.1% formaldehyde crosslink after washing; high values mean tight binding
# [1] = molecular target: T1, FLI1 (Homo sapiens, UniProt Q01543 1-452); settings: protein: recombinant; tags: N-terminal GST; dsDNA, one strand shown
# T1 sequence: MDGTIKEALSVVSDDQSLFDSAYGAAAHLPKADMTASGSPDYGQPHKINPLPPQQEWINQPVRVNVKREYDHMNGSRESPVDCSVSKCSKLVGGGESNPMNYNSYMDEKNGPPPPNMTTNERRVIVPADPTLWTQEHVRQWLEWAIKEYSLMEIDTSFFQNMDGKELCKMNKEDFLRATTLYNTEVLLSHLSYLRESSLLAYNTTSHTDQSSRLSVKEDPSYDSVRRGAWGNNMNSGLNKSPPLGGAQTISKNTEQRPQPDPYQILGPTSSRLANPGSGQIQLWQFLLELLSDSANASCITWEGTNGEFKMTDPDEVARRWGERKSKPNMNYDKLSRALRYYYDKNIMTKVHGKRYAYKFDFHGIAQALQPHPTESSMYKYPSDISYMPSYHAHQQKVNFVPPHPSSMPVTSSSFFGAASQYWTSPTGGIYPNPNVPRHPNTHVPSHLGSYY
# In short: (§1)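 Beads coated with glutathione captured GST-fused human transcription factors that had been expressed in yeast, and the factors were then given DNA barcodes and pooled with a tag-only sample. The pools were incubated with 200 nmole of a random double-stranded 16-mer DNA library in Tris/NaCl/DTT/glycerol buffer for 30 min at room temperature, washed, crosslinked with 0.1% formaldehyde and proximity-ligated with BsaI/T4 ligase at 37 °C for 1 h. PCR amplification and Illumina NextSeq500 sequencing came last. Binding signal is each hexamer's read frequency for a factor divided by its frequency for the tag-only sample.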
# [2] = molecular target: T2, ELK1 (Homo sapiens, UniProt P19419 1-428); settings: protein: recombinant; tags: N-terminal GST; dsDNA, one strand shown
# T2 sequence: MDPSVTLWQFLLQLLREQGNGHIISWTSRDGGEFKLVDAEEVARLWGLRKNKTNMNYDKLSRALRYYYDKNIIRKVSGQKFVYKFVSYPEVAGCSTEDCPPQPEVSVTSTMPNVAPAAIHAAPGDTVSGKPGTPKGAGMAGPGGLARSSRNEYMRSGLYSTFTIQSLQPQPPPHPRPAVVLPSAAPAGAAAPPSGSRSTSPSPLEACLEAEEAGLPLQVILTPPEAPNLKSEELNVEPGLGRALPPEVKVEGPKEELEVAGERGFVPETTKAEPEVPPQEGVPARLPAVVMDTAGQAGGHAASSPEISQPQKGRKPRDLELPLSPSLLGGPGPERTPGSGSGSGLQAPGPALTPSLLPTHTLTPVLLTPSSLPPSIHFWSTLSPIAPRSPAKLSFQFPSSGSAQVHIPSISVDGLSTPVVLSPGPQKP
# In short: as §1
# [3] = molecular target: T3, GABPA (Homo sapiens, UniProt Q06546 1-454); settings: protein: recombinant; tags: N-terminal GST; dsDNA, one strand shown
# T3 sequence: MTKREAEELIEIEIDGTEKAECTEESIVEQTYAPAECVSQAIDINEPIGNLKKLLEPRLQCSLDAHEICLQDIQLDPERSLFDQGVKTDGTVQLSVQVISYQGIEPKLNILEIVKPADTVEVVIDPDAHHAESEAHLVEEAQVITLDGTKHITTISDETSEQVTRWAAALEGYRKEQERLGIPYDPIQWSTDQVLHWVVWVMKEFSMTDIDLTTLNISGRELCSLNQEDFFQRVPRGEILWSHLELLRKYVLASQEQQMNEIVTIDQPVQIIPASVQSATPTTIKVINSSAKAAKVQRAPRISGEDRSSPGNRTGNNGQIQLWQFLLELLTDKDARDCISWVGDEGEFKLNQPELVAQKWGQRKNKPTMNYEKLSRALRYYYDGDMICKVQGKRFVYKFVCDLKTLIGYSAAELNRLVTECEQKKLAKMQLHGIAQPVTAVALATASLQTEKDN
# In short: as §1
# [4] = molecular target: T4, ERG (Homo sapiens, UniProt P11308 1-479); settings: protein: recombinant; tags: N-terminal GST; dsDNA, one strand shown
# T4 sequence: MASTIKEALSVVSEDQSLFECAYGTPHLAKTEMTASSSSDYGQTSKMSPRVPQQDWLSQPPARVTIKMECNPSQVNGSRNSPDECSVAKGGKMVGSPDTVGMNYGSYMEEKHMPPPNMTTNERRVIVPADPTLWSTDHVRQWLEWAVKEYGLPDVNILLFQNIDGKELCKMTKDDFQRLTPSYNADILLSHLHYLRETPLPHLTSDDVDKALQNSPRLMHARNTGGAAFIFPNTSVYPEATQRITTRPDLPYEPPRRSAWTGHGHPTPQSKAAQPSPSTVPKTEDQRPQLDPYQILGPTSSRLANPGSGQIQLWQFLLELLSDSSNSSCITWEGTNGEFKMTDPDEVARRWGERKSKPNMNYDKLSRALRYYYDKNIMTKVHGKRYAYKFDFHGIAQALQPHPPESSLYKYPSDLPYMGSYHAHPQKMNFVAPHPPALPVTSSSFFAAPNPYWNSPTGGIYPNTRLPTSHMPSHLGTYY
# In short: as §1
# [5] = molecular target: ELF1 (Homo sapiens, UniProt P32519 1-619); settings: protein: recombinant; tags: N-terminal GST; dsDNA, one strand shown
# Chain of ELF1 (P32519 whole entry): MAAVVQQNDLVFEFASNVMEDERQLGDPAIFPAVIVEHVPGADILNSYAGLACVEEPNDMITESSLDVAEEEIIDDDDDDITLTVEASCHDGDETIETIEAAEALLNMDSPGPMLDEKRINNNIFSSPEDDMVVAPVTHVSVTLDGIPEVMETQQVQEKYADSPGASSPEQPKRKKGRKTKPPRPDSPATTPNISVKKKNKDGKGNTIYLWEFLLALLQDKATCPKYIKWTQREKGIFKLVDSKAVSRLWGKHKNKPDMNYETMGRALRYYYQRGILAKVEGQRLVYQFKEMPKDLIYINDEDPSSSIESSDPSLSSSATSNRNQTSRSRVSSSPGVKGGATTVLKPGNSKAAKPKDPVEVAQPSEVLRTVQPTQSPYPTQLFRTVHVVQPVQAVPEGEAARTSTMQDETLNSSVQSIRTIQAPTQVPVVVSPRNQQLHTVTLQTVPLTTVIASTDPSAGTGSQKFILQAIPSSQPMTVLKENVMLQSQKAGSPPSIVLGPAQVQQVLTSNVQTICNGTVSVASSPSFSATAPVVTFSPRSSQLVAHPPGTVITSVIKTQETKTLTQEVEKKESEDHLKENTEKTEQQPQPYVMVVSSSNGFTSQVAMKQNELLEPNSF
# In short: as §1
# [6] = molecular target: T5, EHF (Homo sapiens, UniProt Q9NZC4 1-300); settings: protein: recombinant; tags: N-terminal GST; dsDNA, one strand shown
# T5 sequence: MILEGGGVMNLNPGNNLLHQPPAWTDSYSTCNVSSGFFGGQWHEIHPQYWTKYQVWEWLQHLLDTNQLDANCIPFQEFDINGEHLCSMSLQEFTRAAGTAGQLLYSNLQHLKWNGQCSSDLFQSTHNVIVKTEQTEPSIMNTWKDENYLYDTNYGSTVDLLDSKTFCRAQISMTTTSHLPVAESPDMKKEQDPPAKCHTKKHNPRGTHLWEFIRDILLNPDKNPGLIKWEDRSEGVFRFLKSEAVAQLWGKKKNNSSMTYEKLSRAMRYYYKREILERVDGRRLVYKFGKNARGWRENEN
# In short: as §1
# [7] = molecular target: SPI1 (Homo sapiens, UniProt P17947 1-270); settings: protein: recombinant; tags: N-terminal GST; dsDNA, one strand shown
# In short: as §1
# [8] = molecular target: SPIB (Homo sapiens, UniProt Q01892 1-262); settings: protein: recombinant; tags: N-terminal GST; dsDNA, one strand shown
# Chain of SPIB (Q01892 whole entry): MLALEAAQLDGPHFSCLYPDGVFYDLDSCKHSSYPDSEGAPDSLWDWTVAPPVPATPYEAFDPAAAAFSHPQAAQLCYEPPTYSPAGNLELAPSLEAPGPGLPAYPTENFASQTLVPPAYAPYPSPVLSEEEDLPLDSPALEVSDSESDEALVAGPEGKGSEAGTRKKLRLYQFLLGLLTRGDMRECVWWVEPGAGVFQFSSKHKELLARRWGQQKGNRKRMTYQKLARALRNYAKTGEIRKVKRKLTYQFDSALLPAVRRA
# In short: as §1
# [9] = molecular target: T6, ELK3 (Homo sapiens, UniProt P41970 1-407); settings: protein: recombinant; tags: N-terminal GST; dsDNA, one strand shown
# T6 sequence: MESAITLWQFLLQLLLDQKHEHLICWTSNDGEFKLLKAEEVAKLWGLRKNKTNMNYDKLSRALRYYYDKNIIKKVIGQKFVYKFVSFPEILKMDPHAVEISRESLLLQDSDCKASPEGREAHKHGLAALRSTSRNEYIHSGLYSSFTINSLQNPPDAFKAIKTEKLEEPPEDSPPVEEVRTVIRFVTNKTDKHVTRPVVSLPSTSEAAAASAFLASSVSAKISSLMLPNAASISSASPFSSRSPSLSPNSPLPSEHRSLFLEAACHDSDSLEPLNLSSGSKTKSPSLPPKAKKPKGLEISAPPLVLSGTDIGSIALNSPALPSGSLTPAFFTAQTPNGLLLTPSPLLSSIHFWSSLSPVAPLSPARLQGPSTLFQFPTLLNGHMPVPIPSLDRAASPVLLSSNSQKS
# In short: as §1
# [10] = molecular target: T7, FEV (Homo sapiens, UniProt Q99581 1-238); settings: protein: recombinant; tags: N-terminal GST; dsDNA, one strand shown
# T7 sequence: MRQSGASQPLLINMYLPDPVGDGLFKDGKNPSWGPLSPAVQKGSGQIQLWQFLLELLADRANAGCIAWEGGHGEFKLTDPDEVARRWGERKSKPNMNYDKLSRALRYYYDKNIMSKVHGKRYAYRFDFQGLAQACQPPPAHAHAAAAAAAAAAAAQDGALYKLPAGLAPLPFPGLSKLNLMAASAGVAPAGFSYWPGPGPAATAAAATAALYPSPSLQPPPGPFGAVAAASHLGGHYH
# In short: as §1
# [11] = molecular target: ETV5 (Homo sapiens, UniProt P41161 1-510); settings: protein: recombinant; tags: N-terminal GST; dsDNA, one strand shown
# Chain of ETV5 (P41161 whole entry): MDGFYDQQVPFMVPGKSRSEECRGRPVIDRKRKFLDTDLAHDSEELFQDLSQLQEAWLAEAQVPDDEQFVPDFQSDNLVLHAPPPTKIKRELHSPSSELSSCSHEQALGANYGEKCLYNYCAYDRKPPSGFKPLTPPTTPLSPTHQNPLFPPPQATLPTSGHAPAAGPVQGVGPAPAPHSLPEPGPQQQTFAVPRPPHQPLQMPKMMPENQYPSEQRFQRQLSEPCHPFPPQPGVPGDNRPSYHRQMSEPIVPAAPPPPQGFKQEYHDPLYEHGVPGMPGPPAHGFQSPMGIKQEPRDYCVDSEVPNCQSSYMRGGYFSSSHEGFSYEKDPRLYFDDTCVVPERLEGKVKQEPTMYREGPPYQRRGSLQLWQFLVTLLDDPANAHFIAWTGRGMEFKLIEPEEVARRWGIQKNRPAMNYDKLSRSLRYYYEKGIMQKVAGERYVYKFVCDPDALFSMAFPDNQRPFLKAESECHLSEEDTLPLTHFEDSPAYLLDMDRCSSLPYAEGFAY
# In short: as §1
# [12] = molecular target: HSF1 (Homo sapiens, UniProt Q00613 1-529); settings: protein: recombinant; tags: N-terminal GST; chain copies: 3; dsDNA, one strand shown
# Chain of HSF1 (Q00613 whole entry): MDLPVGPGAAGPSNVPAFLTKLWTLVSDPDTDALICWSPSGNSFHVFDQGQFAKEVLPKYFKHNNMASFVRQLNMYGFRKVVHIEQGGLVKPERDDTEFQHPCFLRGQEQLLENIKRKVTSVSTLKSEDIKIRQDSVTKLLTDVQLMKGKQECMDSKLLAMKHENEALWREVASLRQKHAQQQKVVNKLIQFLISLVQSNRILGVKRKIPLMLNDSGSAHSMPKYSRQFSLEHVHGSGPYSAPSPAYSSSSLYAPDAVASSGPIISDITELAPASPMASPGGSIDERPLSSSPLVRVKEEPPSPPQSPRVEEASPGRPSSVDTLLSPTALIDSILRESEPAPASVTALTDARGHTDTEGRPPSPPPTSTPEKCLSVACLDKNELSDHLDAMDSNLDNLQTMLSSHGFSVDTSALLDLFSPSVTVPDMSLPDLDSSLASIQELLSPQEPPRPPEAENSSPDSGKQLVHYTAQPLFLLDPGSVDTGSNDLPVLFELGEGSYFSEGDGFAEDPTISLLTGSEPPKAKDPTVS
# In short: as §1
# [13] = molecular target: T8, SPIC (Homo sapiens, UniProt Q8N5J4 1-248); settings: protein: recombinant; tags: N-terminal GST; dsDNA, one strand shown
# T8 sequence: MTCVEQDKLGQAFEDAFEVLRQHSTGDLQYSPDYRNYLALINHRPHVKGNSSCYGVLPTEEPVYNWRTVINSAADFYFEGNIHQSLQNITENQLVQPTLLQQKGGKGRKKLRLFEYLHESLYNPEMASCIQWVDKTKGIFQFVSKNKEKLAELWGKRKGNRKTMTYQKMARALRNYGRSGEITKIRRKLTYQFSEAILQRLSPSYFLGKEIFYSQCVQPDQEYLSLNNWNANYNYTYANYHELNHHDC
# In short: as §1
# [14] = molecular target: ELF4 (Homo sapiens, UniProt Q99607 1-663); settings: protein: recombinant; tags: N-terminal GST; dsDNA, one strand shown
# Chain of ELF4 (Q99607 whole entry): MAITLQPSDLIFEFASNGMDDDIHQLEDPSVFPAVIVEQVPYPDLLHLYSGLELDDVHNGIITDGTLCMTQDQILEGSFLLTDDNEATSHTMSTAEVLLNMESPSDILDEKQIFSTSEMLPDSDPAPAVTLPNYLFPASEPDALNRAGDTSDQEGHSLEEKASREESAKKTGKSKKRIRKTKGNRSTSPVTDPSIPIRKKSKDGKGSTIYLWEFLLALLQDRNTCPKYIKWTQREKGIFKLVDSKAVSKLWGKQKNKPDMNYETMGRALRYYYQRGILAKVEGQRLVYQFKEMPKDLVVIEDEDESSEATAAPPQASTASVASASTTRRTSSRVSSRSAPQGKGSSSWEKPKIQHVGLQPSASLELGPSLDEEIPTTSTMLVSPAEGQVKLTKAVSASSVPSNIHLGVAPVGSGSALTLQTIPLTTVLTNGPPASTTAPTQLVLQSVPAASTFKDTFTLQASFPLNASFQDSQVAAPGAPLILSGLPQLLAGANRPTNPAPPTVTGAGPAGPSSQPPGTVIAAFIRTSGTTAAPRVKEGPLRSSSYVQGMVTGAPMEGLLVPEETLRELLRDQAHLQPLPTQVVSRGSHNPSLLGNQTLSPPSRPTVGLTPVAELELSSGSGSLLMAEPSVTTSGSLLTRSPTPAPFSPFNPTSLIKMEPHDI
# In short: as §1
# [15] = molecular target: T9, ELK4 (Homo sapiens, UniProt P28324-2 1-405); settings: protein: recombinant; tags: N-terminal GST; dsDNA, one strand shown
# T9 sequence: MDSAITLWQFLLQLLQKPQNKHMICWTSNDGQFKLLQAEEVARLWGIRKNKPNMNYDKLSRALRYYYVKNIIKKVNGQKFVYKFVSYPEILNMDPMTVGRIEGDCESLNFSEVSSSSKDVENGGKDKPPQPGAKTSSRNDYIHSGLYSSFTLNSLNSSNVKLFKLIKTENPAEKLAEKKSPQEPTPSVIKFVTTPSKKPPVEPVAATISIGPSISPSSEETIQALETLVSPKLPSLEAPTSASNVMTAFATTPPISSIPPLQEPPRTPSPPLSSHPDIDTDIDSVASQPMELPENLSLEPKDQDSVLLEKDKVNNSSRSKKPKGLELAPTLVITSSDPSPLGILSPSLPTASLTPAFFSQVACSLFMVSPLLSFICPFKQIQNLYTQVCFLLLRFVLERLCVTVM
# In short: as §1
# [16] = molecular target: T10, ETV2 (Homo sapiens, UniProt O00321 1-342); settings: protein: recombinant; tags: N-terminal GST; dsDNA, one strand shown
# T10 sequence: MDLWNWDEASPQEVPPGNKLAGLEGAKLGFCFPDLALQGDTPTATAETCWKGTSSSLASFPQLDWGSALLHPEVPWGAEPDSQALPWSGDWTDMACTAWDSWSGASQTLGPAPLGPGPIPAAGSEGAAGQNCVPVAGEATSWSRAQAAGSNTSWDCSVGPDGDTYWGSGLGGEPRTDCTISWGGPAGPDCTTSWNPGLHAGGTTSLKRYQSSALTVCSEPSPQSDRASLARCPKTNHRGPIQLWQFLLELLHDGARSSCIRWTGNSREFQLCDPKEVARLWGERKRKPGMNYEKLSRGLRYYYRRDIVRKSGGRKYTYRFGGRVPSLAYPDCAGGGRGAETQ
# In short: as §1
# [17] = molecular target: T11, ELF3 (Homo sapiens, UniProt P78545 1-371); settings: protein: recombinant; tags: N-terminal GST; dsDNA, one strand shown
# T11 sequence: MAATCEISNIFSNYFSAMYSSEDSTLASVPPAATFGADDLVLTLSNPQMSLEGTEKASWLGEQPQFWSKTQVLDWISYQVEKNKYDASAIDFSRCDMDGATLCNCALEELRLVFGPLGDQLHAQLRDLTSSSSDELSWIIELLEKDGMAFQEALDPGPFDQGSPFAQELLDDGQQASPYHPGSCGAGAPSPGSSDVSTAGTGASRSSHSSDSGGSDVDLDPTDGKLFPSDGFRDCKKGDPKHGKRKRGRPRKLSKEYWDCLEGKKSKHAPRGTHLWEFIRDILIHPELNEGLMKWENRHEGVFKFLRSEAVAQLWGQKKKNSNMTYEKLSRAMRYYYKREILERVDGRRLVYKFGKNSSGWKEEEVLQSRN
# In short: as §1
# [18] = molecular target: CRX (Homo sapiens, UniProt O43186 1-299); settings: protein: recombinant; tags: N-terminal GST; dsDNA, one strand shown
# Chain of CRX (O43186 whole entry): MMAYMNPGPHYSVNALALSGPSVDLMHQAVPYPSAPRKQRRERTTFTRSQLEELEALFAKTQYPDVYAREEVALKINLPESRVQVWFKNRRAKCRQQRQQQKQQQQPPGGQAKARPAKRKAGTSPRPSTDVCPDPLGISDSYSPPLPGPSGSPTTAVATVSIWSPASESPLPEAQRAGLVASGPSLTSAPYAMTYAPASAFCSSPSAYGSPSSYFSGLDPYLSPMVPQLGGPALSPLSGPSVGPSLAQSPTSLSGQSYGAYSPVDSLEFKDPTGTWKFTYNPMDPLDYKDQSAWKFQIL
# In short: as §1
# [19] = molecular target: ETV1 (Homo sapiens, UniProt P50549 1-477); settings: protein: recombinant; tags: N-terminal GST; dsDNA, one strand shown
# Chain of ETV1 (P50549 whole entry): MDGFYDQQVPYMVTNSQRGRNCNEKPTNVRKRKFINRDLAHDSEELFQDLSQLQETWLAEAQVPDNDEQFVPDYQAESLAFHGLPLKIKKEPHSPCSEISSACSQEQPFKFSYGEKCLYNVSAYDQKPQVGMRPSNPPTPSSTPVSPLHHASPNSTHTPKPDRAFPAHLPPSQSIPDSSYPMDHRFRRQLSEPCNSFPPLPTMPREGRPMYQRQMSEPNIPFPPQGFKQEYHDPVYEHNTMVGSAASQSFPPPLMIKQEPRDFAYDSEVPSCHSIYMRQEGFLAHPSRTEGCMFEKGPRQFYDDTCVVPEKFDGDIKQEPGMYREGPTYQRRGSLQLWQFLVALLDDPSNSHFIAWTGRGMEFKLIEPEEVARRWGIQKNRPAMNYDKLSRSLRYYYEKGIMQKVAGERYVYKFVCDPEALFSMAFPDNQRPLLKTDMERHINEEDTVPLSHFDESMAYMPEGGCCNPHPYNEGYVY
# In short: as §1
sequence,measurement,setting,value
GTATAT,binding signal,[1],"1.13 fold enrichment (6-mer frequency, TF over GST control)"
same,binding signal,[2],"1.22 fold enrichment (6-mer frequency, TF over GST control)"
same,binding signal,[3],"1.13 fold enrichment (6-mer frequency, TF over GST control)"
same,binding signal,[4],"1.09 fold enrichment (6-mer frequency, TF over GST control)"
same,binding signal,[5],"1.17 fold enrichment (6-mer frequency, TF over GST control)"
same,binding signal,[6],"1.2 fold enrichment (6-mer frequency, TF over GST control)"
same,binding signal,[7],"1.13 fold enrichment (6-mer frequency, TF over GST control)"
same,binding signal,[8],"1.23 fold enrichment (6-mer frequency, TF over GST control)"
same,binding signal,[9],"1.11 fold enrichment (6-mer frequency, TF over GST control)"
same,binding signal,[10],"1.06 fold enrichment (6-mer frequency, TF over GST control)"
same,binding signal,[11],"1.19 fold enrichment (6-mer frequency, TF over GST control)"
same,binding signal,[12],"1.04 fold enrichment (6-mer frequency, TF over GST control)"
same,binding signal,[13],"1.18 fold enrichment (6-mer frequency, TF over GST control)"
same,binding signal,[14],"1.17 fold enrichment (6-mer frequency, TF over GST control)"
same,binding signal,[15],"1.21 fold enrichment (6-mer frequency, TF over GST control)"
same,binding signal,[16],"1.12 fold enrichment (6-mer frequency, TF over GST control)"
same,binding signal,[17],"1.02 fold enrichment (6-mer frequency, TF over GST control)"
same,binding signal,[18],"1.07 fold enrichment (6-mer frequency, TF over GST control)"
same,binding signal,[19],"1.18 fold enrichment (6-mer frequency, TF over GST control)"
